Screens as filed in PubChem BioAssay.
Dicer inh = inhibitors of human Dicer processing of pre-microRNA; cat-ELCCA pre-miR-21 Dicer processing, chemiluminescence; active compounds read high; z-score at 25 µM; hit rate 6% among 47,000; AID 1347074; in the data active means z-score above about 3, passing the limit was not always enough;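 further: plate controls were vehicle for no effect and no enzyme for full effect; higher signal means more uncleaved substrate so more Dicer inhibition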
* marks the source's active call; other numbers are inactive results. Only a selection was taken, and hits are over-represented in it overall.

SMILES	Dicer inh
Cc1cc(C)cc(NS(=O)(=O)c2ccc3[nH]c(=O)[nH]c3c2)c1	-0.23
N#Cc1c2c(c(Sc3nc4ccccc4[nH]3)n3c1nc1ccccc13)CCCC2	-1.76
O=C(O)COc1ccc2oc3c(c2c1)CCCC3	0.97
CSCCC(C(=O)N1CCCCC1)N1C(=O)C2C3c4ccccc4C(c4ccccc43)C2C1=O (configuration not stated)	0.37
COC(=O)CSc1nc(C)cc(Oc2ccccc2)n1	3.73*
CCOC(=O)C1=C(C)N2CCCN=C2S1	3.34*
O=C(COc1ccc2oc3c(c2c1)CCCC3)Nc1cccc(Br)c1	2.39
COc1ccccc1N1CCN(c2nnc(C)c3ccccc23)CC1	-0.71
Cc1cc(NC(=O)N(CCC#N)Cc2ccccc2)c(C(F)(F)F)o1	-2.79
Cc1ccc(-c2cc(C(=O)O)c3ccccc3n2)s1	-0.52
CCCN1C(=O)C(O)(CC(=O)c2c(C)n[nH]c2C)c2cc(Br)ccc21 (configuration not stated)	3.23*
COC(=O)c1sccc1Oc1ccc(Cl)cc1N1C(=O)CCC1=O	1.48
CCCCOc1ccc(S(=O)(=O)n2cnc(C)c2)cc1	-1.14
O=c1cc(-c2cc3ccccc3o2)oc2ccccc12	-1.63
Cn1c(/C=C/c2cccc(Oc3ccccc3)c2)c([N+](=O)[O-])c(=O)n(C)c1=O	-0.61
Cc1ccc(C2CC(=O)c3c(S(C)=O)sc(C#N)c3C2)cc1 (configuration not stated)	3.65*
CCOC(=O)NNC(=S)Nc1cccc(C(F)(F)F)c1	-0.65
S=C(N/N=C/c1cccnc1)NC1CC2CC1C1C=CCC21 (configuration not stated)	0.65
CCOC(=O)Cc1nc2ccccc2[nH]1	2.82
CCOC(=O)C12CCC(C(=O)OCC)(CC1=O)C(=O)C2	-0.78
Cc1cc(C(=O)O)nc2ccccc12	1.8
Cc1ccc(S(=O)(=O)C(CC(=O)c2ccc(F)cc2)c2ccco2)cc1 (configuration not stated)	3.19*
COc1cc(C(F)(F)F)c(C(=O)NCc2cc(Cl)ccc2Cl)cn1	-1.12
Cc1ccc(S(=O)(=O)NC(=O)Nc2ccc(NC(=O)c3ccccc3O)cc2)cc1	1.42
COc1ccc(C2N(S(=O)(=O)c3ccc(C)cc3)CCN2S(=O)(=O)c2ccc(C)cc2)cc1	3.69*
SMILES	Dicer inh
CCc1ccc2[nH]c3sc(C)nc3c2c1	-1.4
Cc1ccc(S(=O)(=O)Nc2ccc(N(C)S(=O)(=O)c3ccc(C)cc3)cc2)cc1	0.4
COCCn1c(-c2ccccc2)nc(=S)c2c1CC(C)(C)OC2	-0.39
CC1=CCC2C(=O)N(c3cc(C)on3)C(=O)C2C1 (configuration not stated)	-0.01
Nc1nonc1C1=NS(=O)ON1 (configuration not stated)	1.52
CC(=O)c1nnn(-c2c(Cl)cc(Cl)cc2Cl)c1C	-0.06
Cc1ccc(C)n1-c1ccc(Cl)c(C(=O)O)c1	8.24*
Cn1c(=O)c(C(=O)NCc2ccccn2)c(O)c2ccccc21	10.2*
Nc1ncccc1OCc1ccccc1	-0.85
O=C1CC(c2cccc(Br)c2)Nc2ccc3ccccc3c21 (configuration not stated)	3.42*
Cc1c(-c2ccnc(SCc3ccccc3Cl)n2)sc2ccc(Cl)cc12	1.41
CCCn1c(NCc2cccs2)nc2ccccc21	3.15*
COc1cc(C2NC(C(=O)O)CS2)ccc1OCc1ccc(Cl)cc1 (configuration not stated)	-0.86
CC(C)(C)c1ccc(OCc2nc3ccccc3[nH]2)cc1	-0.35
O=c1c2c(-c3ccc([N+](=O)[O-])cc3)onc2n(-c2ccccc2)c(=O)n1-c1ccccc1	0.51
CCN(CC)CCNc1nc(C)nc2c1sc1nc3c(cc12)COC(C)(C)C3	0.01
O=C1C=C(NCCc2ccccc2)CC(c2ccco2)C1 (configuration not stated)	5.65*
COc1ccc(OC)c(C2SCCN2S(=O)(=O)c2ccc(F)cc2)c1 (configuration not stated)	-0.82
CSc1nc2ccc(NC(=O)c3ccccc3C(F)(F)F)cc2s1	-1.25
Cc1ccccc1OC1C(=O)N(Cc2ccc3c(c2)OCO3)C1c1ccc2c(c1)OCO2 (configuration not stated)	0.63
Cc1ccc2c(c1)-c1cc(C)nn1C(c1ccc3c(c1)OCO3)N2 (configuration not stated)	1.17
CCOC(=O)COc1cccc(C(C)=O)c1	2.45
NNC(=O)c1[nH]c2ccc([N+](=O)[O-])cc2c1-c1ccccc1	-1.68
O=C1/C(=C/c2ccc3c(c2)OCO3)CCCc2ccccc21	-1.67
CCc1ccc(CNc2nc3ccccc3n2CCN(CC)CC)cc1	3.27*
SMILES	Dicer inh
CC(C)(C)c1ccc(NC(=O)NNc2ncccc2C#N)cc1	2.69
COC(=O)c1[nH]c2ccc([N+](=O)[O-])cc2c1-c1ccccc1	0.35
O=c1cc(-c2cc(Br)cc3c2OCOC3)oc2ccccc12	3.49*
Cc1cc(C)cc(Sc2ccc3nnc(-c4ccccc4)n3n2)c1	1.26
Cn1c(/C=C/c2cn(Cc3ccccc3)c3ccccc23)nc2ccccc2c1=O	10.5
Cc1ccc(S(=O)(=O)Nc2nc3ccc(N)cc3s2)cc1	8.04*
O=C(NCC1CCCO1)c1ccc(COc2ccc(F)cc2)o1 (configuration not stated)	2.92
CCOc1ccc2nc(NC(=O)Nc3ccc(F)cc3)sc2c1	-1.27
O=C(O)c1cc2ccc3ccccc3c2s1	4.13*
Cn1cnc(S(=O)(=O)NCc2ccc3c(c2)OCO3)c1	-0.18
S=C(NCc1ccccc1Cl)Nc1cc(Cl)c(Cl)cc1Cl	1.44
COC(=O)CC1=NN(c2nc3ccccc3[nH]2)C(=O)C1	5.31*
OCc1cccc2cccc(Br)c12	-0.22
COc1ccc(-c2noc(CSc3nc4ccc(C)cc4[nH]3)n2)cc1OC	-1.04
Cc1cc(C)c2c(c1)-c1cc(C)nn1C(c1ccc(O)cc1O)N2 (configuration not stated)	1.41
FC(F)(F)c1ccc(NCn2nnc3cc(Cl)ccc32)cc1	6.51
CC(C)NC(=O)N(Cc1cccnc1)Cc1cccc(Cl)c1Cl	-0.04
Cc1cccc(NC(c2ccccc2F)c2ccc3cccnc3c2O)n1 (configuration not stated)	0.26
CC1(C)OC(=O)C(=Cc2ccc[nH]2)C(=O)O1	1.24
N=C(N)SCc1cccc(CSC(=N)N)c1F	-3.4
O=C(Nc1ccc(OC(F)(F)F)cc1)Nc1nc(-c2ccc(F)c(F)c2)cs1	1.58
N#Cc1c(-c2cccnc2)[nH]c(=S)[nH]c1=O	-0.38
O=C1CC(Nc2ccc(F)cc2)C(=O)N1c1ccc(N2CCCCC2)cc1 (configuration not stated)	-0.19
N#C/C(=N\Nc1cc(C(F)(F)F)cc(C(F)(F)F)c1)S(=O)(=O)c1cccs1	0.92
Cc1ccc(Sc2ncccc2C2=N/C(=C\N(C)C)C(=O)O2)cc1	-0.39
SMILES	Dicer inh
CCOC(=O)c1cnc(Sc2ccc(Cl)cc2)nc1C(F)(F)F	-4.23
C=CCOc1ccc(C2C(C#N)=C(N)Oc3cc(O)ccc32)cc1Cl (configuration not stated)	12.5
Cc1noc(C)c1S(=O)(=O)NC1Cc2ccccc2C1	-2.94
CCOC(=O)C1=C(O)C(=O)N(C2CCCCC2)C1	-0.9
O=C(CSc1nc2ccccc2nc1N1CCCCC1)N1CCN(C2CCCC2)CC1	1.38
CCOC(=O)C1=C(C)NC2=C(C(=O)CCC2)C1c1cccc(Br)c1 (configuration not stated)	-0.86
O=S(=O)(NNS(=O)(=O)c1ccc(-c2ccccn2)s1)c1ccc(Cl)cc1	-1.51
Cn1ccnc1SCC(=O)Nc1ccccc1Br	-0.64
COc1ccc(NC(=O)Nc2ccc(OC(F)(F)F)cc2)c(OC)n1	0.18
Cc1ccc(S(=O)(=O)Nc2ccc(C)cc2C)cc1	1.65
CN(C)c1ccc(C2=Nc3cccc4cccc(c34)N2)cc1	0.75
